Results filed as inconclusive are left out. The source made the active and inactive calls. Unless noted, calls follow the shape of the dose curve; as a rule, active = well fitted curve in the direction sought with a large enough effect in the repeat runs; inconclusive = weak or mixed curves; inactive = no such curve, though single readings can be large; an effect the other way counts as inactive or inconclusive.
Experiments:
[1] = qHTS assay to identify small molecule agonists of the vitamin D receptor (VDR) signaling pathway - cell viability counter screen (AID 743224); also: series mostly up to about 63 µM; % is scaled to controls: 0 for no effect and ±100 for the full control effect; nearly all actives have a fitted effect of over 50% in size
Method in brief: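 Cells: VDR-bla, 2,000/well, settled 4 h. Treatment: compounds in DMSO, 16 h, 37C/5% CO2. Readout: CellTiter-Glo luminescence after 30 min RT.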

[2] = qHTS assay to identify small molecule agonists of the NFkB signaling pathway (AID 1159509; active = well fitted curve in the direction sought with a large enough effect in the signal ratio in the repeat runs, not every such curve was filed as active; the % refers to the signal ratio; also: series mostly up to about 61 µM; % is scaled to controls: 0 for no effect and ±100 for the full control effect)
Method in brief: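 Beta-lactamase reporter assay run in quantitative high-throughput format on an NF-kB-responsive ME-180 line, with 5 hr compound treatment and a FRET-based blue/green fluorescence readout.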

[3] = qHTS assay to identify small molecule agonists of the NFkB signaling pathway - cell viability counter screen (AID 1159515; calls by dose curve; also: series mostly up to about 61 µM; % is scaled to controls: 0 for no effect and ±100 for the full control effect; nearly all actives have a fitted effect of over 55% in size)
Method in brief: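 Cells are seeded (2,000 NFkB-bla ME-180 per well), rested overnight, and dosed with DMSO-dissolved compounds for 5 hr at 37 C. Viability is then read by CellTiter-Glo luminescence after 30 min at room temperature.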

[4] = qHTS assay to identify small molecule agonists of the endoplasmic reticulum stress response signaling pathway (AID 1159516; active = well fitted activation curve with a large enough effect in the signal ratio in the repeat runs, not every such curve was filed as active; the % refers to the signal ratio; also: % is scaled to controls: 0 for no effect and ±100 for the full control effect)
Method in brief: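 Cells are seeded at 1,500 per well and incubated overnight. Compounds in DMSO are added for 5 hr at 37 C, then beta-lactamase FRET substrate for 2 hr at room temperature, and fluorescence at 460 and 530 nm is measured.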

[5] = qHTS assay to identify small molecule agonists of the endoplasmic reticulum stress response signaling pathway - cell viability counter screen (AID 1159517; calls by dose curve;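 also: HeLa cells carrying an ER stress response element beta-lactamase reporter; series mostly up to about 61 µM; % is scaled to controls: 0 for no effect and ±100 for the full control effect; nearly all actives have a fitted effect of over 50% in size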)
Method in brief: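 Steps: seed 1,500 ESRE-bla HeLa cells per well; incubate overnight at 37 C, 5% CO2; add compounds in DMSO for 5 hr; run FRET substrate 2 hr RT; add CellTiter-Glo, wait 30 min, read luminescence.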

[6] = qHTS assay to identify small molecule antagonists of the retinoid-related orphan receptor gamma (ROR-gamma) signaling pathway - cell viability counter screen (AID 1159520); also: % is scaled to controls: 0 for no effect and ±100 for the full control effect; nearly all actives have a fitted effect of over 50% in size
Method in brief: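 Tet-on ROR gamma CHO cells were given compounds for 2 hr, then doxycycline hyclate at 1 uM final, and incubated 16 hr at 37 C. Viability was measured as ATP content by CellTiter-Glo luminescence.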

[7] = molecular target: Nuclear receptor ROR-gamma (Homo sapiens) (UniProt P51449); test: qHTS assay to identify small molecule antagonists of the retinoid-related orphan receptor gamma (ROR-gamma) signaling pathway (AID 1159521;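 also: CHO cells with doxycycline inducible ROR-gamma driving an RORE luciferase reporter; top concentration of the series differs between compounds; % is scaled to controls: 0 for no effect and ±100 for the full control effect; nearly all actives have a fitted effect of over 50% in size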)
Method in brief: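 Tet-on RORγ CHO cells carrying a ROR response element–luciferase reporter were pretreated with compounds for 2 h, then induced with 1 uM (final) doxycycline hyclate for 16 h at 37 C. Antagonism was read as decreased ONE-Glo luminescence.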

[8] = qHTS assay to identify small molecule agonists of the AP-1 signaling pathway - cell viability counter screen (AID 1159525; calls by dose curve; also: nearly all actives have a fitted effect of over 55% in size)
Method in brief: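 Same-well cytotoxicity counter screen of the Tox21 10K library in ME-180 cells. The readout is ATP-dependent luminescence after 5 h compound treatment. Data are normalised to DMSO and tetra n-octyl ammonium bromide controls.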

[9] = molecular target: Retinoic acid receptor RXR-alpha (Homo sapiens) (UniProt P19793); test: qHTS assay to identify small molecule agonists of the RXR signaling pathway (AID 1159527; calls by dose curve; also: % is scaled to controls: 0 for no effect and ±100 for the full control effect; nearly all actives have a fitted effect of over 35% in size)
Sequence of Retinoic acid receptor RXR-alpha (Homo sapiens) (P19793 whole entry, looked up): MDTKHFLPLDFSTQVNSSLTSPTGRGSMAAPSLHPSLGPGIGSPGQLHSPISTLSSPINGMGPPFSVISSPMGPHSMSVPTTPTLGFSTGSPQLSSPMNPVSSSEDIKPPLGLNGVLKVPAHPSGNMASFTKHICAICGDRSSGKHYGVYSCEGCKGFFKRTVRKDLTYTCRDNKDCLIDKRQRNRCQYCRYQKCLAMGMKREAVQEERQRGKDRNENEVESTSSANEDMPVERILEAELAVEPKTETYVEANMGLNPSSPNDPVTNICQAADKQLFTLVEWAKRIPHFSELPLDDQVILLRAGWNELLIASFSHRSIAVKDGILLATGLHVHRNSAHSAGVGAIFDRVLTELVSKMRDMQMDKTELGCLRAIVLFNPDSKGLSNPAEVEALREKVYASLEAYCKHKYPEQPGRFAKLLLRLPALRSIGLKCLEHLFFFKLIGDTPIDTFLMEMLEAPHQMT
Method in brief: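 GeneBLAzer RXR-alpha-UAS-bla HEK 293T cells in medium with 2% charcoal-stripped FBS, pre-incubated 5 hr at 37 C, then exposed to compounds 16 hr. Beta-lactamase reporter read by FRET substrate, 2 hr room temperature, 460/530 nm emission.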

[10] = qHTS assay to identify small molecule agonists of the RXR signaling pathway - cell viability counter screen (AID 1159529)
Method in brief: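 RXR-alpha-UAS-bla HEK 293T cells in medium with 2% charcoal-stripped FBS were preincubated 5 hr, then exposed to compounds for 16 hr at 37 C. Viability was read as CellTiter-Glo luminescence after 30 min at room temperature.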

[11] = qHTS assay to identify small molecule antagonists of the retinoid acid receptor (RAR) signaling pathway - cell viability counter screen (AID 1159551); also: % is scaled to controls: 0 for no effect and ±100 for the full control effect; nearly all actives have a fitted effect of over 35% in size
Method in brief: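 Cells (C3RL4) are plated, incubated overnight, dosed with compound in DMSO, then given retinol at 1 uM final. After 6 h at 37 C, CellTiter-Glo is added and luminescence read following 30 min at room temperature.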

[12] = qHTS assay to identify small molecule antagonists of the retinoic acid receptor (RAR) signaling pathway (AID 1159552)
Method in brief: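 RARE-luc C3RL4 cells; cpds + 1 uM (final) retinol, 6 hr, 37 C/5% CO2; luciferase reagent, 30 min RT, luminescence readout. Inhibitors of retinol-driven signal scored.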

[13] = qHTS assay to identify small molecule agonists of the retinoic acid receptor (RAR) signaling pathway (AID 1159553); also: % is scaled to controls: 0 for no effect and ±100 for the full control effect
Method in brief: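 Seed C3RL4 reporter cells at 1,000 per well and incubate overnight at 37 C. Add compounds in DMSO, incubate 6 hr. Add luciferase reagent, wait 30 min at room temperature, read luminescence.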

[14] = qHTS assay to identify small molecule agonists of the AP-1 signaling pathway (AID 1159526; calls by dose curve; also: % is scaled to controls: 0 for no effect and ±100 for the full control effect)
[15] = qHTS assay to identify small molecule antagonists of the estrogen related receptor (ERR) signaling pathway (AID 1224819)
Method in brief: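 qHTS in ERR cells, 2,000/well, 1536 format. Cpd (DMSO) added after 6 h settle, 18 h 37 C. One-Glo luminescence, 30 min RT.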

[16] = qHTS assay to identify small molecule agonists of the estrogen related receptor (ERR) signaling pathway (AID 1224820); also: % is scaled to controls: 0 for no effect and ±100 for the full control effect
Method in brief: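 Following a 6 h settling period, 2,000 ERR cells per well receive DMSO-dissolved compounds by pin tool and incubate 18 h at 37 C; agonist activity is scored from One-Glo luminescence read 30 min post-addition.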

[17] = qHTS assay to identify small molecule antagonists of the vitamin D receptor (VDR) signaling pathway - cell viability counter screen (AID 743225)
Method in brief: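 VDR-bla HEK 293T cells, 4 h pre-incubation at 37C, then compound plus 1-alpha,25-dihydroxyvitamin D3 (3 nM final) for 16 h. After the beta-lactamase FRET read, CellTiter-Glo was added to the same wells; luminescence after 30 min at room temperature.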

OCCc1ccncc1
inactive: outcome [1] | outcome [2] | outcome [3] | outcome [4] | outcome [5] | Potency [6] | Potency [7] | outcome [8] | outcome [9] | Potency [10] | outcome [11] | outcome [12] | Potency [13]

Cc1nc2sccn2c(=O)c1CCN1CCC(=C(c2ccc(F)cc2)c2ccc(F)cc2)CC1
active: Potency [15] 19.6 µM
inactive: outcome [1] | outcome [2] | outcome [3] | outcome [4] | outcome [5] | Potency [6] | Potency [7] | outcome [8] | Potency [14] | outcome [11] | outcome [12] | Potency [13] | outcome [16]

C[Si](C)(C)O[Si](C)(C)O[Si](C)(C)C
inactive: outcome [1] | outcome [17] | outcome [2] | outcome [3] | outcome [4] | outcome [5] | Potency [6] | Potency [7] | outcome [8] | Potency [14] | Potency [10]

O=C(OC1C[C@H]2CC[C@@H](C1)[N+]21CCCC1)C(O)(c1ccccc1)c1ccccc1 (stereo not given in full)
inactive: outcome [1] | outcome [17] | outcome [2] | outcome [3] | outcome [4] | outcome [5] | Potency [6] | Potency [7] | outcome [8] | outcome [9] | Potency [10] | outcome [11] | outcome [12] | Potency [13]

COC=O
inactive: viability change, negative = cytotoxic [17] 18% [at 6.95 µM] | activation [2] 0.465% [at 6.95 µM] | activity, negative = cytotoxic [3] -3.71% [at 6.95 µM] | activation [4] -0.899% [at 6.95 µM] | activity change, negative = cytotoxicity [5] -18.1% [at 6.95 µM] | activity, negative = cytotoxicity [6] -1.04% [at 8.39 µM] | activity change, negative = inhibition [7] -0.709% [at 8.39 µM] | viability change, negative = cytotoxic [8] 12.8% [at 6.97 µM] | activation [14] -1.7% [at 6.97 µM] | activity change, negative = cytotoxicity [11] 0.256% [at 8.39 µM] | activity, negative = inhibition [12] -0.361% [at 8.39 µM] | activation [13] 3.97% [at 8.36 µM]

CC1=C(C)C(=O)C(C(CCCCCC(=O)O)c2ccccc2)=C(C)C1=O (stereo not given)
inactive: outcome [1] | outcome [17] | outcome [2] | outcome [3] | outcome [4] | outcome [5] | Potency [6] | outcome [8] | Potency [14] | Potency [10] | outcome [11] | outcome [12] | Potency [13]

CCCCCCOC(=O)c1ccccc1
inactive: outcome [2] | outcome [3] | outcome [4] | outcome [5] | Potency [6] | Potency [7] | outcome [8] | Potency [14] | outcome [11] | outcome [12]

CCc1cnc(C(=O)O)c(C(=O)O)c1
inactive: outcome [1] | outcome [17] | outcome [2] | outcome [3] | outcome [4] | outcome [5] | Potency [6] | Potency [7] | outcome [8] | Potency [14] | Potency [10]

CC(C)CC(C)(C)C
inactive: outcome [17] | outcome [2] | outcome [3] | outcome [4] | outcome [5] | Potency [6] | Potency [7] | outcome [8] | Potency [14] | outcome [11] | outcome [12] | Potency [13]

CC(C)=CCC/C(C)=C/C=N/O
inactive: outcome [1] | outcome [2] | outcome [3] | outcome [4] | outcome [5] | Potency [6] | outcome [8] | Potency [14] | Potency [10] | outcome [11] | outcome [12] | Potency [13]

O=C(Cl)c1cc(Cl)cc(Cl)c1
inactive: outcome [1] | outcome [17] | outcome [2] | outcome [3] | outcome [4] | outcome [5] | Potency [6] | Potency [7] | outcome [8] | Potency [14] | Potency [10]

O=C(O)c1ccc2c(c1)nc(C(=O)NC1CCN(C3CC3)CC1)n2Cc1cc(-c2ccc(Cl)s2)on1
inactive: outcome [17] | outcome [2] | outcome [3] | outcome [4] | outcome [5] | activity, negative = cytotoxicity [6] -12.3% [at 19 µM] | activity change, negative = inhibition [7] -14.3% [at 19 µM] | viability change, negative = cytotoxic [8] 0.765% [at 15.8 µM] | activation [14] -0.694% [at 15.8 µM] | activity change, negative = cytotoxicity [11] 0.727% [at 19 µM]

Clc1cc(Cl)c2c(c1)N=C1CCCCCN1C2
inactive: outcome [17] | outcome [2] | outcome [3] | outcome [4] | outcome [5] | Potency [6] | Potency [7] | outcome [8] | Potency [14] | outcome [11] | outcome [12]

CC(Cc1ccccc1)(NC(=O)CN)c1ccccc1 (stereo not given)
inactive: outcome [1] | outcome [17] | outcome [2] | outcome [3] | outcome [4] | outcome [5] | Potency [6] | Potency [7] | outcome [8] | outcome [9] | Potency [10] | outcome [11] | outcome [12] | Potency [13]

O=C(NC1CCN(CCc2c[nH]c3ccccc23)CC1)c1ccccc1
inactive: outcome [17] | outcome [2] | outcome [3] | outcome [4] | outcome [5] | Potency [6] | Potency [7] | outcome [8] | outcome [9] | Potency [10] | outcome [11] | outcome [12]

CC(C)(C)NCC(O)COc1ccc(NC(=O)NC2CCCCC2)cc1 (stereo not given)
inactive: outcome [1] | outcome [17] | outcome [2] | outcome [3] | outcome [4] | outcome [5] | Potency [6] | Potency [7] | outcome [8] | Potency [14] | outcome [11] | outcome [12]

Cc1cccc(C)c1NC(=O)CN1CCCC1
inactive: outcome [1] | outcome [17] | outcome [2] | outcome [3] | outcome [4] | outcome [5] | Potency [6] | Potency [7] | outcome [8] | outcome [9] | Potency [10] | outcome [12] | Potency [13]

From PubChem BioAssay (Tox21)
